Targets with a hit are over-represented here; the source holds about 8,800 in all. About 0.5% of all pairs of compound and target were hits. Unmarked numbers belong to inactive results.
How the values were obtained:
Test in all cases: log2 fold change, soluble protein after heating vs DMSO (PISA); higher = thermal stabilisation; K562 lysate, 10 uM; active = over 0.2 and 3.5 SD of the protein, either way, in both replicates (recomputed)
[1] = compound: CN1CC[C@H](c2c(O)cc(O)c3c(=O)cc(-c4ccccc4Cl)oc23)[C@H](O)C1 [alvocidib]
Summary of the method: (§1)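 Log-two fold change in thermal stability relative to solvent controls is reported from duplicates. For each sample, crude K562 extract from dounce-homogenised pellets in PBS pH 7.4 with 1 mM MgCl2, at 1 mg/mL protein, was treated with 10 μM compound for 30 min. Aliquots heated for 3 min across 48°C-58°C were pooled, brought to 0.5% NP-40 at 4°C and cleared at 21,000xg for 90 min. The supernatant was quantified by TMTpro 16plex LC-MS/MS with channel sums equalised.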

[2] = compound: CN1CCc2c(c3ccccc3n2Cc2ccc(C(=O)NO)cc2)C1 [Tubastatin A]
Summary of the method: as §1

[3] = compound: CNC(=O)C1=CC=CC=C1NC2=NC(=NC=C2Cl)NC3=C(C=C(C=C3)N4CCOCC4)OC
Summary of the method: as §1

[4] = compound: CNC(=O)c1ccc(Nc2ncc(C(F)(F)F)c(NCc3nccnc3N(C)S(C)(=O)=O)n2)cc1 [defactinib]
Summary of the method: as §1

[5] = compound: CNc1nc(-c2ccc3c(N)n[nH]c3c2)cc(N2C[C@@H](C(=O)NC3CCCCC3)CC[C@H]2C)n1
Summary of the method: as §1

[6] = compound: COC(=O)N[C@@H](C)CNc1nccc(-c2cn(C(C)C)nc2-c2cc(Cl)cc(NS(C)(=O)=O)c2F)n1 [encorafenib]
Summary of the method: as §1

[7] = compound: COC(=O)[C@H](CCSC)NC(=O)C1=C(C=C(C=C1)NC[C@H](CS)N)C2=CC=CC=C2
Summary of the method: as §1

[8] = compound: COc1cc(Nc2ncc3c(n2)-c2ccc(Cl)cc2C(c2c(F)cccc2OC)=NC3)ccc1C(=O)O [alisertib]
Summary of the method: as §1

[9] = compound: COc1cc2nc(-c3cc(F)ccc3O)nc(N[C@@H]3CNC[C@H]3C(C)(C)O)c2cc1OC
Summary of the method: as §1

[10] = compound: COc1cc2ncnc(Nc3ccc(F)c(Cl)c3)c2cc1OCCCN1CCOCC1 [gefitinib]
Summary of the method: as §1

[11] = compound: CS(=O)(=O)CCNCc1ccc(-c2ccc3ncnc(Nc4ccc(OCc5cccc(F)c5)c(Cl)c4)c3c2)o1 [lapatinib]
Summary of the method: as §1

[12] = compound: CS(=O)(=O)N1CCN(Cc2cc3nc(-c4cccc5[nH]ncc45)nc(N4CCOCC4)c3s2)CC1 [pictilisib]
Summary of the method: as §1

[13] = compound: C[C@@H](Oc1cc(-c2cnn(C3CCNCC3)c2)cnc1N)c1c(Cl)ccc(F)c1Cl [crizotinib]
Summary of the method: as §1

[14] = compound: C[C@H](C1=CC=C(C=C1)C(=O)NC2=C3C=CNC3=NC=C2)N
Summary of the method: as §1

[15] = compound: C[C@H](Nc1ncnc2nc[nH]c12)c1cc2cccc(Cl)c2c(=O)n1-c1ccccc1 [duvelisib]
Summary of the method: as §1

[16] = compound: Cc1cc(Nc2cc(CN3CCOCC3)c3nc(C)c(Cc4ccc(Cl)cc4F)n3n2)n[nH]1 [gandotinib]
Summary of the method: as §1

[17] = compound: Cc1cc(Nc2cc(N3CCN(C)CC3)nc(Sc3ccc(NC(=O)C4CC4)cc3)n2)n[nH]1 [tozasertib]
Summary of the method: as §1

[18] = compound: Cc1ccc(-n2nc(C(C)(C)C)cc2NC(=O)Nc2ccc(OCCN3CCOCC3)c3ccccc23)cc1 [doramapimod]
Summary of the method: as §1

[19] = compound: Cc1ccc(NC(=O)c2ccc(CN3CC[C@H](N(C)C)C3)c(C(F)(F)F)c2)cc1Nc1nccc(-c2cncnc2)n1 [bafetinib]
Summary of the method: as §1

[20] = compound: Cc1cccc(CC(=O)N2CCc3c2ccc(-c2cn(C)c4ncnc(N)c24)c3F)n1
Summary of the method: as §1

Chain of UniProt P18031 (P18031 whole entry, looked up): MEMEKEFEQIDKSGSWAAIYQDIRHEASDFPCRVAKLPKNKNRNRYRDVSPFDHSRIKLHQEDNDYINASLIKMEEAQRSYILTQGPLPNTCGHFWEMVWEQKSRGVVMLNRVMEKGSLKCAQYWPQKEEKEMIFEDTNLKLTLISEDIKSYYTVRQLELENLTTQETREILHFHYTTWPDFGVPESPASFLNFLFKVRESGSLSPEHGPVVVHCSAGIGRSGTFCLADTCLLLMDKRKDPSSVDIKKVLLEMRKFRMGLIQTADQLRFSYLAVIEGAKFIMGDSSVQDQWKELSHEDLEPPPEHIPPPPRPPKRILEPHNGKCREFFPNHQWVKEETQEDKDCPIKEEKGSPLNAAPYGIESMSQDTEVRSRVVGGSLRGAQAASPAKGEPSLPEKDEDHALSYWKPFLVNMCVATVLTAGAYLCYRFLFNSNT
Chain of UniProt Q9BZL6 (Q9BZL6 whole entry, looked up): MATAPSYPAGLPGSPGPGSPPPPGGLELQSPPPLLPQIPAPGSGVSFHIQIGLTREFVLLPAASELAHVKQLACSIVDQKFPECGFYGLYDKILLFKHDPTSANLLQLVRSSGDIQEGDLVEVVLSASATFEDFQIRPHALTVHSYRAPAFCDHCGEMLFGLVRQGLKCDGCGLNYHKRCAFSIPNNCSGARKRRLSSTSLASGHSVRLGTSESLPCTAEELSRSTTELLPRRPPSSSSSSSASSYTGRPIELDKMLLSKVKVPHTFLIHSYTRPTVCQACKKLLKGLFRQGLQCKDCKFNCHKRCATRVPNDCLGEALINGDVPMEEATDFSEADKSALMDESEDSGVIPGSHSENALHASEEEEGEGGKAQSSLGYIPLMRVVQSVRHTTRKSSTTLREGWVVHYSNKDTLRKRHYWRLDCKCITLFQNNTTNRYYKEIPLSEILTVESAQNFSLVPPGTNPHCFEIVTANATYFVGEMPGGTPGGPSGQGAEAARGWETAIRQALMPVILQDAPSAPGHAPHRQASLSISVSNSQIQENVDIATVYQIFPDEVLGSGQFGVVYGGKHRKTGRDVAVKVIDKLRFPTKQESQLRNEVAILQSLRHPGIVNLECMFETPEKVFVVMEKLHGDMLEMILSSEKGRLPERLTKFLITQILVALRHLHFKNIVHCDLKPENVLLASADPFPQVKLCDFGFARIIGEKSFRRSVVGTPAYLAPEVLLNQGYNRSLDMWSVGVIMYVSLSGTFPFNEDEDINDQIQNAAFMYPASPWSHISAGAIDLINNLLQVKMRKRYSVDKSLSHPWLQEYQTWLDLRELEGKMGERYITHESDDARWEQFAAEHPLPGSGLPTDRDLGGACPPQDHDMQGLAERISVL
Chain of UniProt O00541 (O00541 whole entry, looked up): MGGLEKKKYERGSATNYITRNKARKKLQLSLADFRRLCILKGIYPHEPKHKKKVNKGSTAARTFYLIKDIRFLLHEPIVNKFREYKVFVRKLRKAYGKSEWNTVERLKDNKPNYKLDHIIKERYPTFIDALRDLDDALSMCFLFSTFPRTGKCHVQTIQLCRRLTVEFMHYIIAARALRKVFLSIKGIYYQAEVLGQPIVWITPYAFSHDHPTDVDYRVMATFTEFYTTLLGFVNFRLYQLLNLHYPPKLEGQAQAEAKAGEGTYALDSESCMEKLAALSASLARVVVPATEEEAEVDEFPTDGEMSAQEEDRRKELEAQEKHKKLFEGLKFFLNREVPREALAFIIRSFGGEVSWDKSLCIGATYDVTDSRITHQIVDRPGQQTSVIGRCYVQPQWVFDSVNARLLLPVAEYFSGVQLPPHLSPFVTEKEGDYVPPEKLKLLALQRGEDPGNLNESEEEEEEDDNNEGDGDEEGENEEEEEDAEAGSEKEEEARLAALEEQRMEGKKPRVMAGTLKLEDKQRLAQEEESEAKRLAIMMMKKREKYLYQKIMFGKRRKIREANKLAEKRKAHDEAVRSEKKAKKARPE
Chain of UniProt P42338 (P42338 whole entry, looked up): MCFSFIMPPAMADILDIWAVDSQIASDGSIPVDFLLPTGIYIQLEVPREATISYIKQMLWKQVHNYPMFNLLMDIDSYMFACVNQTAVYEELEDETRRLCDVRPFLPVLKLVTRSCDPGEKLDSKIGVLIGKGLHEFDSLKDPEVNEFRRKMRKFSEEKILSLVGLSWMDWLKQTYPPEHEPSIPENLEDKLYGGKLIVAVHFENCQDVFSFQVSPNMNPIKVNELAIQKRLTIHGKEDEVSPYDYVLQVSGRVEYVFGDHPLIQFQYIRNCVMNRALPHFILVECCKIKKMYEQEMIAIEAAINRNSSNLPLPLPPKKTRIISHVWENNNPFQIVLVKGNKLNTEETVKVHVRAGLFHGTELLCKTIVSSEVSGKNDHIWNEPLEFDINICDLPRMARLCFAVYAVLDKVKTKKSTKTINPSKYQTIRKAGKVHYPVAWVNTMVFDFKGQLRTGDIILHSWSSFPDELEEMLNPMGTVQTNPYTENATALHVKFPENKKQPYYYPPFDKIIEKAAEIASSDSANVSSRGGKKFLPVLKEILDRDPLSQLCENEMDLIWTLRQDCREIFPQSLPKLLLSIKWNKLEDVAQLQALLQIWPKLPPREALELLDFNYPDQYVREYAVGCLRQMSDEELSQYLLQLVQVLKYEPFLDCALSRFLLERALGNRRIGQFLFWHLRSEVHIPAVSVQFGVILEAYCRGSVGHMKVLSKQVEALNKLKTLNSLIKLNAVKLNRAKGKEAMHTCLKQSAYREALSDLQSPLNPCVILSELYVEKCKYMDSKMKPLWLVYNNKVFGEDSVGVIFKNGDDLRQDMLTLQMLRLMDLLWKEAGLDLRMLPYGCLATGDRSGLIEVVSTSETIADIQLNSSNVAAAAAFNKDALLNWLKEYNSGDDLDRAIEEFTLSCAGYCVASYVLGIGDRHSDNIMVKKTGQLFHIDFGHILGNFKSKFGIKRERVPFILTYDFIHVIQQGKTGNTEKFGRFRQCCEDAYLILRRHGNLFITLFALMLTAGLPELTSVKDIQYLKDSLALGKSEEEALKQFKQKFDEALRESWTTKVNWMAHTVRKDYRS
Chain of UniProt Q16875 (Q16875 whole entry, looked up): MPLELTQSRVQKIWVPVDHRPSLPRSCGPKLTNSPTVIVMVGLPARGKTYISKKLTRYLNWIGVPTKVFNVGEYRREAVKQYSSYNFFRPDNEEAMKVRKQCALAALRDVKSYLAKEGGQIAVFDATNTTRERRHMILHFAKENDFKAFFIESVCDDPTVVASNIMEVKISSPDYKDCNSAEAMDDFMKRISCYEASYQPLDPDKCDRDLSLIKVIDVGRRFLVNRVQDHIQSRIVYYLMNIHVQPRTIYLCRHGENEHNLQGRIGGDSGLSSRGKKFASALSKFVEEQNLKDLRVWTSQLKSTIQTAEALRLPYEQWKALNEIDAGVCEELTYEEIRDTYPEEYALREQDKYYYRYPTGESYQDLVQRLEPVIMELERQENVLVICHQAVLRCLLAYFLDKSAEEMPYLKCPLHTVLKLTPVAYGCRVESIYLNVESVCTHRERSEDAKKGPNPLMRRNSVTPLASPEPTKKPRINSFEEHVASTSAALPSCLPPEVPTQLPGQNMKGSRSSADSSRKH
Chain of UniProt P05771 (P05771 whole entry, looked up): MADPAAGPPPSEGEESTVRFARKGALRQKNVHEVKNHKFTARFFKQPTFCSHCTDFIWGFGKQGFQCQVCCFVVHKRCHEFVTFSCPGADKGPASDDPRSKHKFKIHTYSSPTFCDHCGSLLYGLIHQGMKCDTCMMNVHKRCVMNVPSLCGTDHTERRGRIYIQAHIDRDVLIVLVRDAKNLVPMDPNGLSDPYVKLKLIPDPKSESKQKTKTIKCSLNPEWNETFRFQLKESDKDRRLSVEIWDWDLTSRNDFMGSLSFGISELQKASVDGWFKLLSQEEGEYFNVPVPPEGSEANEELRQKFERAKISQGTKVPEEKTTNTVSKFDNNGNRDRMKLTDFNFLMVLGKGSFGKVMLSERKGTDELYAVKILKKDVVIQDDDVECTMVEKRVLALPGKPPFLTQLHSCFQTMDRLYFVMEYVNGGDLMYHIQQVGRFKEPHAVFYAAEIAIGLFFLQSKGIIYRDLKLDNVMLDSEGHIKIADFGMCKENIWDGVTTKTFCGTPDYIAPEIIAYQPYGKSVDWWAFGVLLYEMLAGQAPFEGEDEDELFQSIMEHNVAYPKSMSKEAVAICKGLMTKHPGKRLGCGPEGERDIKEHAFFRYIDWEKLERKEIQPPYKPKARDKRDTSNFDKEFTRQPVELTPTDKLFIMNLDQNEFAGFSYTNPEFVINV
Chain of UniProt Q93096 (Q93096 whole entry, looked up): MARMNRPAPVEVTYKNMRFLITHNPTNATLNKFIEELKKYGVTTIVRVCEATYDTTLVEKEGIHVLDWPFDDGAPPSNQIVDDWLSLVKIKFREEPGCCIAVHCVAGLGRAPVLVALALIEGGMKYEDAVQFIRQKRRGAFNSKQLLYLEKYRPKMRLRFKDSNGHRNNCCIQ

In the case of PES1 (UniProt O00541), the log2 fold change [1] is reported as -0.017, the log2 fold change [2] is reported as -0.044 and the log2 fold change [3] is reported as 0.05. The log2 fold change [4] was 0.005, the log2 fold change [5] was 0.017 and the log2 fold change [6] was 0.006. The log2 fold change [7] was 0.35 (active), the log2 fold change [8] was 0.028 and the log2 fold change [9] was -0.003. For the same target, the log2 fold change [10] was 0.007, the log2 fold change [11] was 0.006 and the log2 fold change [12] was 0.005. It also gave a log2 fold change [13] of -0.001, a log2 fold change [14] of -0.027 and a log2 fold change [15] of 0.01. It also gave a log2 fold change [16] of -0.025, a log2 fold change [17] of 0.004 and a log2 fold change [18] of -0.021. It also gave a log2 fold change [19] of -0.014 and a log2 fold change [20] of 0.064.

For PTP4A1 (UniProt Q93096), the log2 fold change [1] was 0.05, the log2 fold change [2] was 0.033 and the log2 fold change [3] was 0.023. For the same target, the log2 fold change [4] was 0.033, the log2 fold change [5] was 0.023 and the log2 fold change [6] was 0.006. The log2 fold change [7] was -0.006, the log2 fold change [8] was -0.056 and the log2 fold change [9] was -0.015. It also gave a log2 fold change [10] of 0.049, a log2 fold change [11] of -0.002 and a log2 fold change [12] of 0.008. For the same target, the log2 fold change [13] was 0.09, the log2 fold change [14] was 0.133 and the log2 fold change [15] was 0.023. For the same target, the log2 fold change [16] was -0.031, the log2 fold change [17] was 0.001 and the log2 fold change [18] was -0.009. The log2 fold change [19] was -0.042 and the log2 fold change [20] was -0.055.

Work on PIK3CB (UniProt P42338) yielded a log2 fold change [1] of -0.002, a log2 fold change [2] of -0.123 and a log2 fold change [3] of 0.056. For the same target, the log2 fold change [4] was -0.044, the log2 fold change [5] was -0.013 and the log2 fold change [6] was -0.02. For the same target, the log2 fold change [7] was -0.126, the log2 fold change [8] was -0.01 and the log2 fold change [9] was -0.011. For the same target, the log2 fold change [10] was -0.019, the log2 fold change [11] was -0.007 and the log2 fold change [12] was 0.497 (active). For the same target, the log2 fold change [13] was -0.068, the log2 fold change [14] was 0.022 and the log2 fold change [15] was 0.645 (active). It also gave a log2 fold change [16] of 0.096, a log2 fold change [17] of 0.017 and a log2 fold change [18] of -0.006. It also gave a log2 fold change [19] of -0.034 and a log2 fold change [20] of 0.012.

Target PRKCB isoform 2 (UniProt P05771) has a log2 fold change [1] of -0.004, a log2 fold change [2] of 0.054 and a log2 fold change [3] of -0.029. The log2 fold change [4] was -0.019, the log2 fold change [5] was 0.03 and the log2 fold change [6] was 0.057. For the same target, the log2 fold change [7] was -0.203, the log2 fold change [8] was 0.039 and the log2 fold change [9] was 0.148. The log2 fold change [10] was 0.008, the log2 fold change [11] was -0.001 and the log2 fold change [12] was 0.003. The log2 fold change [13] was 0.036, the log2 fold change [14] was -0.012 and the log2 fold change [15] was 0.033. It also gave a log2 fold change [16] of -0.122, a log2 fold change [17] of 0.035 and a log2 fold change [18] of 0.009. For the same target, the log2 fold change [19] was -0.01 and the log2 fold change [20] was 0.021.

For PIKFYVE (UniProt Q9Y2I7), the log2 fold change [1] was -0.049, the log2 fold change [2] was -0.126 and the log2 fold change [3] was 0.032. The log2 fold change [4] was 0.078, the log2 fold change [5] was -0.031 and the log2 fold change [6] was 0.044. For the same target, the log2 fold change [7] was 0.088, the log2 fold change [8] was 0.031 and the log2 fold change [9] was 0.004. It also gave a log2 fold change [10] of -0.005, a log2 fold change [11] of -0.039 and a log2 fold change [12] of -0.06. It also gave a log2 fold change [13] of -0.002, a log2 fold change [14] of -0.058 and a log2 fold change [15] of -0.013. The log2 fold change [16] was 0.01, the log2 fold change [17] was -0.014 and the log2 fold change [18] was 0.029. It also gave a log2 fold change [19] of -0.053 and a log2 fold change [20] of 0.066.

For PTPN1 (UniProt P18031), the log2 fold change [1] was -0.002, the log2 fold change [2] was -0.048 and the log2 fold change [3] was 0.018. For the same target, the log2 fold change [4] was 0.015, the log2 fold change [5] was -0.033 and the log2 fold change [6] was -0.003. The log2 fold change [7] was 0.014, the log2 fold change [8] was 0.005 and the log2 fold change [9] was 0.047. For the same target, the log2 fold change [10] was 0.014, the log2 fold change [11] was -0.022 and the log2 fold change [12] was -0.022. It also gave a log2 fold change [13] of -0.031, a log2 fold change [14] of -0.042 and a log2 fold change [15] of -0.007. For the same target, the log2 fold change [16] was -0.055, the log2 fold change [17] was 0.069 and the log2 fold change [18] was 0.059. It also gave a log2 fold change [19] of -0.029 and a log2 fold change [20] of 0.062.

In the case of PDE4DIP isoform 4 (UniProt Q5VU43), the log2 fold change [1] is reported as -0.038, the log2 fold change [2] is reported as 0.004 and the log2 fold change [3] is reported as -0.003. The log2 fold change [4] was -0.018, the log2 fold change [5] was 0.036 and the log2 fold change [6] was 0.006. The log2 fold change [7] was 0.004, the log2 fold change [8] was 0.023 and the log2 fold change [9] was -0.007. For the same target, the log2 fold change [10] was -0.059, the log2 fold change [11] was -0.003 and the log2 fold change [12] was -0.076. The log2 fold change [13] was -0.048, the log2 fold change [14] was -0.069 and the log2 fold change [15] was -0.017. For the same target, the log2 fold change [16] was 0.116, the log2 fold change [17] was -0.005 and the log2 fold change [18] was 0. The log2 fold change [19] was -0.073 and the log2 fold change [20] was 0.05.

PRKD2 isoform 3 (UniProt Q9BZL6) showed a log2 fold change [1] of 0.01, a log2 fold change [2] of -0.145 and a log2 fold change [3] of -0.125. The log2 fold change [4] was 0.24, the log2 fold change [5] was 0.024 and the log2 fold change [6] was 0.091. For the same target, the log2 fold change [7] was -0.001, the log2 fold change [8] was -0.028 and the log2 fold change [9] was 0.238. For the same target, the log2 fold change [10] was -0.165, the log2 fold change [11] was 0.087 and the log2 fold change [12] was -0.009. For the same target, the log2 fold change [13] was -0.043, the log2 fold change [14] was -0.047 and the log2 fold change [15] was 0.05. For the same target, the log2 fold change [16] was -0.15, the log2 fold change [17] was 0.019 and the log2 fold change [18] was -0.002. It also gave a log2 fold change [19] of 0.02 and a log2 fold change [20] of -0.01.

Work on PFKFB3 isoform 4 (UniProt Q16875) yielded a log2 fold change [1] of -0.012, a log2 fold change [2] of -0.05 and a log2 fold change [3] of 0.058. It also gave a log2 fold change [4] of -0.006, a log2 fold change [5] of 0.012 and a log2 fold change [6] of 0.041. The log2 fold change [7] was -0.137, the log2 fold change [8] was -0.01 and the log2 fold change [9] was 0. The log2 fold change [10] was -0.01, the log2 fold change [11] was -0.228 and the log2 fold change [12] was -0.057. For the same target, the log2 fold change [13] was -0.021, the log2 fold change [14] was 0.004 and the log2 fold change [15] was -0.009. For the same target, the log2 fold change [16] was -0.006, the log2 fold change [17] was -0.003 and the log2 fold change [18] was 0.007. It also gave a log2 fold change [19] of -0.03 and a log2 fold change [20] of 0.007.

— the supplement of paper PMC10849652
